Screening data (PubChem BioAssay)
Cycloheximide cs – counter-screen hit for Shiga toxin inhibitors, cycloheximide | hit rate 12% among 300,000 | cell reporter, cycloheximide protein synthesis inhibition counterscreen | max response, %; in the data active = max response mostly above about 13%, no sharp cut-off; inactive = mostly below about 14%; also: read at 38.3 µM for the half of the compounds with a filed dose; 0% is about no effect
Shiga toxin inh – inhibitors of Shiga toxin in Vero cells; Vero cells, Shiga toxin protein synthesis inhibition reporter; inhibition, % at 38.7 µM; hit rate 9.2% among 290,000; AID 2315; in the data active = inhibition mostly above about 28%, no sharp cut-off; inactive = mostly below about 43%; also: 0% is about no effect
HCV inh – HCV inhibition; Huh7.5.1 HCVcc-Cre infection, luciferase reporter, 44 h; hit rate 3.4% among 340,000; Potency, µM (doses to about 41.8 µM), for the others: at the top dose activity change, negative = inhibition, most hits filed as inhibitors; also: potency is read from the fitted curve at half-maximal effect; % is scaled to controls: 0 for no effect and ±100 for the full control effect
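Cells (1,000/well) were plated 4 h before compound, then infected with HCVcc-Cre virus (~0.5 moi). After 44 h further culture, infection was read as luciferase luminescence following a 15 min substrate incubation at room temperature.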
Pf growth 48h – inhibits P. falciparum growth in the first generation, 48 h; AID 504832; hit rate 5.9% among 310,000; Potency, µM (highest dose often 28.7 µM), without a hit: at the highest dose activity change, negative = inhibition, usual class: inhibitors; P. falciparum luciferase growth in erythrocytes, 48 h; also: potency is read from the fitted curve at half-maximal effect; % is scaled to controls: 0 for no effect and ±100 for the full control effect
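Luciferase-expressing parasites in RBCs, 2% Hct / 0.1% parasitemia final; RPMI 1640 + 0.5% Albumax; 37 C, 5% CO2, one generation; luminescence read-out, lower signal = inhibition.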
HCMV antiviral – human cytomegalovirus inhibition. HFF cells, HCMV-luciferase reporter, 72 h; hits give low values. activity change, negative = inhibition, % at 57.5 µM. AID 1259415. hit rate 4.5% among 410,000; in the data active = activity change below about -60%; inconclusive = no clear call, values can overlap the other calls; inactive = above about -39%; also: % is scaled to controls: 0 for no effect and ±100 for the full control effect
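Compounds were evaluated in HFFs infected with an HCMV luciferase reporter virus (MOI 1 PFU/cell). Luciferase in lysates collected 72 h post infection served as the replication measure.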
Pf growth 96h – P. falciparum growth inhibition at 96 hours; P. falciparum luciferase reporter growth, 96 h; Potency, µM (series often up to 28.7 µM), inactives show at the top dose activity change, negative = inhibition, usual class: inhibitors; hit rate 6.9% among 320,000; also: potency is read from the fitted curve at half-maximal effect; % is scaled to controls: 0 for no effect and ±100 for the full control effect
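Plates of compound plus infected erythrocytes (2% hematocrit, 0.05% parasitemia final) incubate 96 hours, 37 C, 5% CO2. Detection reagent added; reduced luminescence from the parasites' luciferase reporter flags inhibition.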
* = called active by the depositor; [ ] = another dose, or the depositor's remark. Only some compounds are listed: those with a hit (about 21% of all), similar ones and a draw of the others. Unless noted, calls follow the shape of the dose curve; as a rule, active = well fitted inhibition curve with a large enough effect; inconclusive = small, poorly fitted or top-dose-only effect, or another doubt; inactive = no such curve, though single readings can be large or run the other way.

CCN(CC)c1ccc(NC(=S)Nc2ccc(F)cc2)cc1 was read as Cycloheximide cs 27*, Shiga toxin inh 48*, HCV inh 11µM*, Pf growth 48h inconclusive, HCMV antiviral 47 and Pf growth 96h 4%.
`O=C(Cn1cnc2ccccc2c1=O)N1CCOCC1` gave Cycloheximide cs 3, Shiga toxin inh 2, HCV inh -10%, Pf growth 48h 4%, HCMV antiviral 27 and Pf growth 96h 17%.
COc1ccccc1N1CCN(S(=O)(=O)c2ccc(-n3cnnn3)c(C)c2)CC1 was read as Cycloheximide cs -1, Shiga toxin inh -7, HCV inh 1%, Pf growth 48h -4%, HCMV antiviral -12 and Pf growth 96h 1.7µM*.
COc1ccc(-c2n[nH]c3c2CN(C(=O)c2ccccc2)CC3)cc1 was read as Cycloheximide cs 14, Shiga toxin inh -3, HCV inh -6%, Pf growth 48h 2%, HCMV antiviral 0 and Pf growth 96h 2%.
O=C(Nc1ccc2ccccc2n1)Nc1ccccc1F was read as Cycloheximide cs 14, Shiga toxin inh 56, HCV inh 7%, Pf growth 48h 13%, HCMV antiviral 2 and Pf growth 96h 17%.
`CCOc1ccccc1NC(=O)c1cccc(NC(=O)C2CCCC2)c1` gave Cycloheximide cs 2, Shiga toxin inh -1, HCV inh inconclusive, Pf growth 48h -28%, HCMV antiviral -30 and Pf growth 96h inconclusive.
For CCCCN(CCCC)CC(O)COc1ccc(Br)cc1 (centres undefined) the results were Cycloheximide cs -2, Shiga toxin inh 3, HCV inh inconclusive, Pf growth 48h 3.7µM*, HCMV antiviral -30 and Pf growth 96h 3.3µM*.
CSc1nc(N(C)NC(=O)c2ccc(F)cc2)c2ccccc2n1 was read as Cycloheximide cs -2, Shiga toxin inh -13, HCV inh inconclusive, Pf growth 48h 2.1µM*, HCMV antiviral -30 and Pf growth 96h 2.3µM*.
Screening c1ccc(COc2cccc(CN3CCc4ccccc4C3)c2)cc1 returned Cycloheximide cs 41*, Shiga toxin inh 105*, HCV inh 5%, Pf growth 48h -4%, HCMV antiviral 30 and Pf growth 96h inconclusive.
O=C(Nc1ccncc1)C1CCN(S(=O)(=O)c2ccccc2C(F)(F)F)CC1 was read as Cycloheximide cs 4, Shiga toxin inh -12, HCV inh inconclusive, Pf growth 48h inconclusive, HCMV antiviral inconclusive and Pf growth 96h 3.3µM*.
Screening COc1ccc2c(c1)C1(Nc3ccccc3C(=O)N1c1ccccc1)C(=O)N2 (centres undefined) returned Cycloheximide cs 2, Shiga toxin inh -1, HCV inh 20%, Pf growth 48h inconclusive, HCMV antiviral -22 and Pf growth 96h -14%.
`CCC(=O)Nc1ccc(C(=O)Nc2cccnc2)cc1` gave Cycloheximide cs 15*, Shiga toxin inh 37*, HCV inh -5%, Pf growth 48h 41% and HCMV antiviral 80.
Screening CC(c1nccs1)N(C)C(=O)CCc1nnc(-c2ccc(-c3ccccc3)cc2)o1 (centres undefined) returned Cycloheximide cs 26*, Shiga toxin inh 28, HCV inh inconclusive, Pf growth 48h inconclusive, HCMV antiviral 0 and Pf growth 96h 1%.
O=C(Oc1cccc(C(=O)N2CCOCC2)c1)c1ccc(Br)cc1 was read as Cycloheximide cs -3, Shiga toxin inh -9, HCV inh 12%, Pf growth 48h -3% and HCMV antiviral 14.
Cc1c(C(=O)NN)[nH]c2ccc([N+](=O)[O-])cc12 was read as Cycloheximide cs 11, Shiga toxin inh -3, HCV inh -10%, Pf growth 48h -15%, HCMV antiviral -27 and Pf growth 96h 0%.
Cc1ccc(O)c(NC2=C(Cl)C(=O)N(Cc3ccccc3)C2=O)c1 was read as Cycloheximide cs -2, Shiga toxin inh -2, HCV inh -19%, Pf growth 48h 12µM*, HCMV antiviral -2 and Pf growth 96h inconclusive.
Screening Cn1nc(/C=C/c2ccccc2)ccc1=O returned Cycloheximide cs 28*, Shiga toxin inh 86*, HCV inh -26%, Pf growth 48h 153%, HCMV antiviral inconclusive and Pf growth 96h 107%.
COc1cc(OC)cc(-c2nnc(NC(=O)CCS(=O)(=O)c3ccc(F)cc3)o2)c1 was read as HCV inh 11%, Pf growth 48h inconclusive, HCMV antiviral -2 and Pf growth 96h -3%.
`O=C1C2CCN(CC2)C1Cc1ccc(OCc2ccccc2)cc1` (centres undefined) gave Cycloheximide cs 23*, Shiga toxin inh 22, HCV inh -14%, Pf growth 48h 0%, HCMV antiviral -21 and Pf growth 96h 24%.
`CCOC(=O)c1ccc(Nc2nc(C)cc(C)n2)cc1` gave Cycloheximide cs 6, Shiga toxin inh -1, HCV inh -16%, Pf growth 48h -29%[0.00184 µM], HCMV antiviral 40 and Pf growth 96h 18%.
For CCC(=O)Nc1ccc2nc(C3CC3)n(Cc3ccccc3)c(=O)c2c1 the results were Cycloheximide cs 11, Shiga toxin inh 33, HCV inh inconclusive, Pf growth 48h 65%, HCMV antiviral 12 and Pf growth 96h -19%.
Screening COCCN1C(=O)CCC1(C)C(=O)Nc1ccc2ccccc2c1 (centres undefined) returned HCMV antiviral 14.
O=C(CCC(=O)Nc1ccc(F)cc1)N/N=C/c1cccnc1 was read as Cycloheximide cs -4, Shiga toxin inh 23, HCV inh 14%, Pf growth 48h 0%, HCMV antiviral -13 and Pf growth 96h 13%.
O=C(Nc1cc(Cl)cc(Cl)c1)c1cc(S(=O)(=O)N2CCc3ccccc3C2)ccc1F was read as HCMV antiviral -25.
`COc1ccc(NC(=O)C(Cc2ccccc2)NS(=O)(=O)c2ccc3c(c2)CCC(=O)N3)c(OC)c1` (centres undefined) gave HCMV antiviral -102*.
CC(=O)Nc1ccc(S(=O)(=O)N(C)CC(=O)NC2CCCCCCC2)cc1 was read as HCV inh -3% and HCMV antiviral -3.
O=C(Nc1cccc(Cl)c1)c1cnc2sc(N3CCCC3)nn2c1=O was read as HCMV antiviral -15.
For CCOc1ccc(Br)cc1S(=O)(=O)N1CCCN(C)CC1 the results were Cycloheximide cs -4, Shiga toxin inh -3, HCV inh inconclusive, Pf growth 48h -28%, HCMV antiviral 16 and Pf growth 96h -37%.
`CC(C)(C)c1ccc(OCC(=O)N2CCCCCC2)c(Br)c1` gave Cycloheximide cs 43*, Shiga toxin inh 120*, HCV inh 11%, Pf growth 48h -64%, HCMV antiviral 19 and Pf growth 96h inconclusive.
